Laboratory results: PubChem BioAssay (Tox21)
Activity calls are given as the source filed them. Calls come from the whole dose curve.

Experiment: G protein-coupled receptor (GPCR) small molecule agonists, calcium flux assay: HEK293 wild type cell line counter screen (AID 1920065)
Details: HEK293 WT calcium flux, fluorescence, agonist mode; series mostly up to 57.6 µM; activation: at the top concentration
Source text: U.S. Tox21 Program National Center for Advancing Translational Sciences [NCATS] Division of Preclinical Innovation [DPI] U.S. Environmental Protection Agency [EPA] National Institutes of Environmental Health Sciences [NIEHS] National Toxicology Program [NTP] U.S. Food and Drug Administration [FDA] Assay overview: The increased intracellular calcium release that occurred upon G protein-coupled receptor (GPCR) activation led to the frequent use of calcium flux assays to detect GPCR activation. For the purpose of studying and screening compounds that may activate GPCR, receptor-overexpressing models were typically generated using Hek293 wild-type (WT) cells. In order to eliminate the compounds that may have induced calcium release for non-specific activation, a counter-assay utilizing calcium flux on Hek293 WT cells was performed. The data were formulated in order to serve as a control for any calcium flux detection utilizing Hek293 cells with either GPCR overexpression or gene modification. The procurement of Hek293 WT cells from ATCC. Fluorescence intensity can be utilized to determine the activation of the compound in a calcium flux assay. As a counter control, this cell line was utilized to screen the Tox21 10K compound library.
Assay Protocol Summary: Hek293 cells were dispensed at 1500cells/4uL/well in 1536-well black wall/clear bottom plates using a multidrop dispenser. After the assay plates were incubated at a 37 C/5% CO2 incubator for 18 hours, 4 uL of Calcium Dye Solution was added to each well. The plates were incubated at 37 C for 1 hour. For agonist mode, 23 nL of compounds dissolved in DMSO, positive control (ATP) or DMSO only was transferred to the assay plate by a pin tool station. The fluorescence intensity in the plates was measured using FDSS 7000EX kinetic plate reader with a filter set of Ex/Em=480/540 for 3 min at 1 sec intervals. Each test compound was measured at 15 concentrations and in triplicates.
% is set by controls: 0 for no effect and ±100 for the full control effect.

| Structure (SMILES) | activation |
| --- | --- |
| C/C(=N\[Si](C)(C)C)O[Si](C)(C)C | 0.0329% (inactive) |
| CCCCCCCCCCCCCCNCCO | -0.771% [at 26.5 µM] (inactive) |
| CCOCCOCCOC(C)=O | -0.53% (inactive) |
| CC(C)=CC(=O)O | 0.118% (inactive) |
| C[C@@H]1CN(CCCn2c3ccccc3c3ccccc32)C[C@H](C)N1 | 1.46% [at 26.5 µM] (inactive) |
| CC(C)=CC1CC(C)CCO1 (stereo not given) | -1.61% (inactive) |
| O=C1c2cccc(O)c2C(=O)c2c(O)cc(CO)cc21 | 1.1% (inactive) |
| O=C(O)Cc1ccc(-c2ccccc2)cc1 | 0.563% [at 26.5 µM] (inactive) |
| O=C=NCc1cccc(CN=C=O)c1 | 0.869% [at 11.8 µM] (inactive) |
| NS(=O)(=O)c1cc(C2(O)NC(=O)c3ccccc32)ccc1Cl (stereo not given) | -0.0214% [at 26.5 µM] (inactive) |
| NCCOCCOCCN | 0.324% (inactive) |
| COCC(=O)Nc1c(I)c(C(=O)NCC(O)CO)c(I)c(C(=O)N(C)CC(O)CO)c1I (stereo not given) | 1.33% [at 26.5 µM] (inactive) |
| CCN(CC)C(=O)Nc1ccc(OCC(O)CNC(C)(C)C)c(C(C)=O)c1 (stereo not given) | -0.153% [at 26.5 µM] (inactive) |
| C=C(C)CCO | -1.01% (inactive) |
| OCCCc1cccnc1 | 0.366% (inactive) |
| Nc1cc(C(F)(F)F)ccc1S | 0.642% [at 26.5 µM] (inactive) |
| Nc1cccc(S(=O)(=O)O)c1 | 0.289% (inactive) |
| CCCC(C)C | 0.73% (inactive) |
| CCCCCCC(CO)CCCC (stereo not given) | -0.257% (inactive) |
| COC(=O)CCCCC(CCSS/C(CCO)=C(\C)N(C=O)Cc1cnc(C)nc1N)SC(C)=O (stereo not given) | -0.0296% [at 26.5 µM] (inactive) |

| Structure (SMILES) | activation |
| --- | --- |
| CC(C)(C)OC(=O)c1ccccc1C(=O)O | -0.309% (inactive) |
| O=[N+]([O-])c1cccc(I)c1 | 0.309% (inactive) |
| CCN[C@@H]1C[C@H](N)[C@@H](OC2OC(CN)=CCC2N)[C@H](O)[C@H]1O[C@H]1OC[C@](C)(O)[C@H](NC)[C@H]1O (stereo not given in full) | 1.44% [at 0.217 µM] (inactive) |
| CC(C)Nc1nc(N)nc(Cl)n1 | -0.0075% (inactive) |
| CN1[C@@H]2CC[C@H]1CC(OC(=O)c1c[nH]c3ccccc13)C2 (stereo not given in full) | 0.564% [at 26.5 µM] (inactive) |
| c1ccc2c(CC3=NCCN3)cccc2c1 | -0.615% [at 26.5 µM] (inactive) |
| C=C(C)C(=O)OCC(C)(C)COC(=O)C(=C)C | -0.661% (inactive) |
| O=C(CO)[C@@H](O)[C@H](O)[C@@H](O)CO | 0.425% [at 26.5 µM] (inactive) |
| Nc1cccc(S(=O)(=O)c2cccc(N)c2)c1 | -0.127% (inactive) |
| O=NN(CCCl)C(=O)NC1CCCCC1 | -0.0739% [at 26.5 µM] (inactive) |
| Oc1ccccc1C=NCc1ccccc1 | -0.096% [at 26.5 µM] (inactive) |
| CCOC(=O)c1ccc(NC(=O)CN2CCCCC2)cc1 | 1.25% [at 26.5 µM] (inactive) |
| O=C(OOC(=O)c1ccccc1)c1ccccc1 | 1.16% [at 26.5 µM] (inactive) |
| CC(C)COC(=O)COc1cc(Cl)c(Cl)cc1Cl | 2.76% (inactive) |
| O=C(O)COCC(=O)O | -0.26% (inactive) |
| CCOc1ccc(NC(=O)OC(C)C)cc1OCC | -3.04% (inactive) |
| OCC(O)c1ccccc1 (stereo not given) | 0.0555% (inactive) |
| CCCCCCCCCCCCCCCCCCO | -0.716% [at 26.5 µM] (inactive) |
| CC(c1cc(C(C)(C)C)cc(C(C)(C)C)c1O)c1cc(C(C)(C)C)cc(C(C)(C)C)c1O | -0.0989% (inactive) |
| CCOC(=O)[C@H](O)[C@@H](O)C(=O)OCC | 0.0426% (inactive) |
